This is part of a sample that, as a whole, favours compounds with a hit. Of some 83,000 tested, about 20% had one in any assay.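 Values shown are percent growth following 48 h exposure of cells in 96-well plates to a single concentration of compound; below 10 was considered active.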 Unmarked numbers belong to inactive results. Activity calls are given as the source filed them.
Tested on: SR leukemia
Test: NCI-60 one-dose screen, 48 h (100 = growth as untreated, 0 = no growth, -100 = all killed)
Settings: 10 µM
Procedure: Growth inhibition of the SR human tumor cell line is measured as a screen for anti-cancer activity. Cells are grown in 96 well plates and exposed to the test compound for 48 hours. Compounds are tested at a single concentration, which is 10^-5 M for most compounds. The reported endpoint is percent growth (GI% or GIPRCNT), where numbers from 0 - 100% represent growth inhibition, and numbers from -100% - 0 represent cell death. For example, a value of 40 represents 60% growth inhibition. A value of 0 means no net growth occurred over the course of the experiment. A value of -40 indicates 40% of cells at the beginning of the experiment died by the end of the experiment. A value of -100 means all cells are dead at the end of the experiment.
NCI-60 Human Tumor Cell Lines Screen was performed using the standard one-dose NCI protocol, which is described in more detail at https://dtp.cancer.gov/discovery_development/nci-60/default.htm.
Compounds with GIPRCNT values below 10 were considered active. Activity score was based on GIPRCNT using the following formula: […]
Score is 0 for GIPRCNT values of 100 or above, 50 for GIPRCNT values of 0, and 100 for GIPRCNT values of -100.

Row | SMILES | growth
1 | COc1cc2oc(-c3cccc(C(=O)Nc4ccc(Cl)cc4)c3)cc(=O)c2c(OCCNC(=O)[C@@H](N)CO)c1OC | -38.1% (active)
2 | COc1ccc(Cc2nn(CC(=O)N/N=C/c3ccc(Br)cc3)c(=O)c3c(C)noc23)cc1 | 38.5%
3 | COc1ccc(C2OC[C@@]3(C)C4CC[C@]5(C)C(CC=C6C7CC(C)(C)CC[C@]7(C(=O)O)CC[C@]65C)[C@@]4(C)C[C@@H](O)[C@@H]3O2)cc1 (stereo not given in full) | 54.7%
4 | C#C[C@]1(O)CC[C@H]2[C@@H]3CC=C4c5sc(Nc6cc(C)cc(C)n6)nc5CC[C@]4(C)[C@H]3CC[C@@]21C | 3.1% (active)
5 | Cn1cc(-c2cc3nc(-c4c[nH]c5ccccc45)cc(N)n3n2)c2cc(Cl)ccc21 | -8.96% (active)
6 | Cc1cc(N=C2NC(=O)/C(=C/c3cc(C(C)(C)C)c(O)c(C(C)(C)C)c3)S2)n[nH]1 | 12.2%
7 | CC1[C@H]2[C@H](C[C@H]3[C@@H]4CC=C5c6sc(Nc7cccc(Cl)n7)nc6CC[C@]5(C)[C@H]4CC[C@@]32C)O[C@]12CC[C@@H](C)CO2 (stereo not given in full) | 65.3%
8 | COc1ccc(Cc2nn(CC(=O)N/N=C/c3ccc([N+](=O)[O-])cc3)c(=O)c3c(C)noc23)cc1 | 93.2%
9 | Nc1nnc(-c2c[nH]c3ncc(Br)cc23)c(-c2c[nH]c3ccc(Br)cc23)n1 | 6.57% (active)
10 | Cc1ccc(COc2ccc(NC(=O)Nc3ccc(Cl)c(C(F)(F)F)c3)cc2)cc1 | 55%
11 | Cn1cc(/C=C(/SS/C(=C/c2cn(C)c3cccc(C(=O)O)c23)C(=O)O)C(=O)O)c2c(C(=O)O)cccc21 | 98.7%
12 | O=C(O)CCN1C(=O)/C(=C/C=C/c2ccc([N+](=O)[O-])o2)SC1=S | 0.111% (active)
13 | COc1cc(Nc2nc(O)c(/C=C3\C=Nc4ccccc43)s2)cc(OC)c1OC | 2.6% (active)
14 | C#C[C@]1(O)CC[C@H]2[C@@H]3CC=C4c5sc(Nc6ccc(N(C)C)cc6)nc5CC[C@]4(C)[C@H]3CC[C@@]21C | 9.05% (active)
15 | COc1ccc2[nH]cc(-c3nc(N)nnc3-c3cn(C)c4ncc(Br)cc34)c2c1 | 3% (active)
16 | COc1ccc(-n2c(SCC(=O)NNS(=O)(=O)c3ccccc3)nc3ccc(Cl)cc3c2=O)cc1 | 78.9%
17 | COc1ccccc1-n1cc(C#N)c(N)c1C(=O)c1ccc(Cl)cc1Cl | 11.5%
18 | COc1cccc(O)c1/C=C1\SCc2cc3c(OC)cccc3[o+]c21 | 98%
19 | CCOC(=O)c1ccc(NC(=O)CSC(CC(=O)c2sc(Nc3ccccn3)nc2C)c2ccccc2F)cc1 (stereo not given) | 4.27% (active)
20 | Cc1ccc(-c2nc(C#N)c(S(=O)(=O)N3CCN(S(C)(=O)=O)CC3)o2)cc1 | 1.13% (active)

Row | SMILES | growth
21 | Fc1ccc(/C=C/c2nc3ccccc3n3c(-c4ccc(Cl)cc4)nnc23)cc1 | -3.04% (active)
22 | O=C(CSc1nc2ccccc2c(=O)n1-c1ccc(Cl)cc1)Nc1ccc(-c2nc3ccc([N+](=O)[O-])cc3[nH]2)cc1 | 38.2%
23 | Cn1cc(-c2nnc(N)nc2-c2c[nH]c3ccc(F)cc23)c2cc(Br)cnc21 | 9.16% (active)
24 | Cc1ccc2sc3c(c2c1)Oc1nc[nH]c(=O)c1C3c1cccc(F)c1 (stereo not given) | 96.3%
25 | COc1cc(C2CC(c3ccc(Oc4ccc(Cl)cc4)cc3)=NN2c2nc(-c3ccc(Cl)cc3)c(C#N)c(N3CCOCC3)n2)cc(OC)c1OC (stereo not given) | 88.5%
26 | C#CCOc1cc(N(CC)CC)ccc1C(C(=O)NC(C)(C)C)N(C(=O)C1CCc2cc(F)ccc2O1)c1ccc(F)cc1F (stereo not given) | 26.6%
27 | CCOc1ccc(/C=N/NC(=O)Cn2nc(Cc3ccc(OC)cc3)c3onc(C)c3c2=O)cc1 | 29.8%
28 | Cc1cc(N=C2NC(=O)S/C2=C\c2ccc(F)cc2)n[nH]1 | 8.59% (active)
29 | O=C(Nc1ccc(OCc2ccc(F)cc2)cc1)Nc1ccc(Cl)c(C(F)(F)F)c1 | -7.46% (active)
30 | Cn1cc(-c2nc(N)nnc2-c2c[nH]c3ccccc23)c2cc(Br)cnc21 | 8.01% (active)
31 | COc1ccc(OC)c(-n2cc(C#N)c(N)c2C(=O)c2ccc(Cl)cc2Cl)c1 | 13.7%
32 | CCOC(=O)C1=C(N)N(c2ccc(C)cc2)C2=C(C(=O)CC(C)(C)C2)C1c1ccccc1Br (stereo not given) | 65.7%
33 | Cc1ccc2c(c1)C(=O)/C(=C/c1c[nH]c3ccccc13)S2 | 27.1%
34 | Fc1ccc(-c2csc(Nc3cccc(Nc4nc(-c5ccc(F)cc5)cs4)c3)n2)cc1 | 51.4%
35 | COc1cc(-c2nc3ccc(C)cc3[nH]2)ccc1OCc1nnc(-c2ccccc2Br)o1 | 59.1%
36 | COc1ccc(NCc2cn(-c3ccc(C(=O)O)cc3)nc2-c2ccc(F)cc2)cc1C(F)(F)F | 50.7%
37 | O=C1NC(=S)S/C1=C\c1cn(-c2ccccc2)nc1-c1ccc([N+](=O)[O-])cc1 | 24.5%
38 | COc1ccc(C2c3sc4ccc(C)cc4c3Oc3nc[nH]c(=O)c32)cc1 (stereo not given) | 39.4%
39 | O=C(c1ccccc1)c1ccc2nc(-c3ccccc3Br)[nH]c2c1 | -22.8% (active)
40 | CC1(C)CC[C@]2(C(=O)O)CC[C@]3(C)C(=CCC4[C@@]5(C)C[C@@H](O)[C@@H]6OC(c7cccc(F)c7)OC[C@@]6(C)C5CC[C@]43C)C2C1 (stereo not given in full) | 22.4%
